Measurements as given in PubChem BioAssay.
Active and inactive are the calls of the source.

Experiments:
[1] = system: PRMT1 (protein arginine N-methyltransferase 1); assay: PRMT1 binders on small-molecule microarrays, primary screen, biochemical, small-molecule microarray, 635 nm fluorescence (AID 1088); conditions: small-molecule microarray binding, higher = more signal;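 also: binding of Prmt1 protein to compounds spotted on small-molecule microarray slides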
[2] = yeast growth modulation, basal conditions, primary screen, YJM789 clinical isolate, OD600, 24 h (AID 1089);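 also: growth of clinical yeast isolate S. cerevisiae YJM 789 seeded 1000 cells per well; test concentration not given here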; conditions: S. cerevisiae YJM789 growth, higher = more signal, called active from +8 up or from −8 down
[3] = fission yeast growth modulation, primary screen, strain 972, OD600, 24 h, no modulator (AID 1090);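 also: basal condition with compound alone and no growth modifier present; test concentration not given here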; conditions: S. pombe 972 growth, higher = more signal, called active from +8 up or from −8 down
[4] = S. cerevisiae growth modulation with rapamycin, primary screen, strain BY4716, OD600, 96 h (AID 1091); conditions: higher = more signal, called active from +8 up or from −8 down; also: test concentration not given here
[5] = target: Torsin-1A-interacting protein 2 (Homo sapiens) (UniProt Q8NFQ8); assay: LULL1 binders on small-molecule microarray, primary screen, cell lysate, human LULL1 lysate, 635/667 nm fluorescence (AID 1092); conditions: hLULL1 lysate binding, 635 nm fluorescence, higher = more signal;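 also: probe is lysate of COS7 cells overexpressing human LULL1; score merges per-feature 667 nm fluorescence with signal-to-noise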
Chain of Torsin-1A-interacting protein 2 (Homo sapiens) (Q8NFQ8 whole entry, looked up): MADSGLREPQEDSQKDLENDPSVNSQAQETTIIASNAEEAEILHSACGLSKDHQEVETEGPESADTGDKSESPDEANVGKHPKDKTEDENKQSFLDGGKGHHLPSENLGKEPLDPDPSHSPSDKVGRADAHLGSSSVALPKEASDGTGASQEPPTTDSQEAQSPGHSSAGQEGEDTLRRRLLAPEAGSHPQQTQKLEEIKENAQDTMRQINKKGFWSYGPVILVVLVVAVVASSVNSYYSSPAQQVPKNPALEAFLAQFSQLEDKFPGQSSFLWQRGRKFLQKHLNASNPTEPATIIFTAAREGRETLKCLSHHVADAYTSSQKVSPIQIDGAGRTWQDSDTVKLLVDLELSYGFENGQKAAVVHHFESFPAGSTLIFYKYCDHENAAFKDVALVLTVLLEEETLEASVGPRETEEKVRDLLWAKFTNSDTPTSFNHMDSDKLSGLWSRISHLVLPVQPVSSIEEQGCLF

[6] = E. coli growth modulation, two-sided OD650, primary screen, E. coli filamentation project, strain DRC41, 24 h (AID 1093); conditions: OD650, 24 h, higher = more signal, called active from +8 up or from −8 down;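 also: MC1000 strain lacking acrAB efflux and sulA so SOS filamentation is blocked; test concentration not given here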
[7] = small-molecule microarray binders of probe aLefty2, primary screen, biochemical, biotinylated probe, 635/667 nm fluorescence (AID 1094); conditions: higher = more signal;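 also: score merges spot fluorescence near 667 nm with spot signal-to-noise ratio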
[8] = system: Noggin (protein binding on small-molecule microarray); assay: Noggin binders on small-molecule microarray, primary screen, biochemical, 635/667 nm fluorescence (AID 1095); conditions: 635 nm fluorescence, higher = more signal;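 also: score merges 667 nm feature fluorescence with signal to noise over triplicate slides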
[9] = target: Neurogenic locus notch homolog protein 3 (Homo sapiens) (UniProt Q9UM47); assay: NOTCH3 binders on small-molecule microarray, primary screen, biochemical, 635/667 nm fluorescence (AID 1096); conditions: NOTCH3 binding, 635 nm fluorescence, higher = more signal
Chain of Neurogenic locus notch homolog protein 3 (Homo sapiens) (Q9UM47 whole entry, looked up): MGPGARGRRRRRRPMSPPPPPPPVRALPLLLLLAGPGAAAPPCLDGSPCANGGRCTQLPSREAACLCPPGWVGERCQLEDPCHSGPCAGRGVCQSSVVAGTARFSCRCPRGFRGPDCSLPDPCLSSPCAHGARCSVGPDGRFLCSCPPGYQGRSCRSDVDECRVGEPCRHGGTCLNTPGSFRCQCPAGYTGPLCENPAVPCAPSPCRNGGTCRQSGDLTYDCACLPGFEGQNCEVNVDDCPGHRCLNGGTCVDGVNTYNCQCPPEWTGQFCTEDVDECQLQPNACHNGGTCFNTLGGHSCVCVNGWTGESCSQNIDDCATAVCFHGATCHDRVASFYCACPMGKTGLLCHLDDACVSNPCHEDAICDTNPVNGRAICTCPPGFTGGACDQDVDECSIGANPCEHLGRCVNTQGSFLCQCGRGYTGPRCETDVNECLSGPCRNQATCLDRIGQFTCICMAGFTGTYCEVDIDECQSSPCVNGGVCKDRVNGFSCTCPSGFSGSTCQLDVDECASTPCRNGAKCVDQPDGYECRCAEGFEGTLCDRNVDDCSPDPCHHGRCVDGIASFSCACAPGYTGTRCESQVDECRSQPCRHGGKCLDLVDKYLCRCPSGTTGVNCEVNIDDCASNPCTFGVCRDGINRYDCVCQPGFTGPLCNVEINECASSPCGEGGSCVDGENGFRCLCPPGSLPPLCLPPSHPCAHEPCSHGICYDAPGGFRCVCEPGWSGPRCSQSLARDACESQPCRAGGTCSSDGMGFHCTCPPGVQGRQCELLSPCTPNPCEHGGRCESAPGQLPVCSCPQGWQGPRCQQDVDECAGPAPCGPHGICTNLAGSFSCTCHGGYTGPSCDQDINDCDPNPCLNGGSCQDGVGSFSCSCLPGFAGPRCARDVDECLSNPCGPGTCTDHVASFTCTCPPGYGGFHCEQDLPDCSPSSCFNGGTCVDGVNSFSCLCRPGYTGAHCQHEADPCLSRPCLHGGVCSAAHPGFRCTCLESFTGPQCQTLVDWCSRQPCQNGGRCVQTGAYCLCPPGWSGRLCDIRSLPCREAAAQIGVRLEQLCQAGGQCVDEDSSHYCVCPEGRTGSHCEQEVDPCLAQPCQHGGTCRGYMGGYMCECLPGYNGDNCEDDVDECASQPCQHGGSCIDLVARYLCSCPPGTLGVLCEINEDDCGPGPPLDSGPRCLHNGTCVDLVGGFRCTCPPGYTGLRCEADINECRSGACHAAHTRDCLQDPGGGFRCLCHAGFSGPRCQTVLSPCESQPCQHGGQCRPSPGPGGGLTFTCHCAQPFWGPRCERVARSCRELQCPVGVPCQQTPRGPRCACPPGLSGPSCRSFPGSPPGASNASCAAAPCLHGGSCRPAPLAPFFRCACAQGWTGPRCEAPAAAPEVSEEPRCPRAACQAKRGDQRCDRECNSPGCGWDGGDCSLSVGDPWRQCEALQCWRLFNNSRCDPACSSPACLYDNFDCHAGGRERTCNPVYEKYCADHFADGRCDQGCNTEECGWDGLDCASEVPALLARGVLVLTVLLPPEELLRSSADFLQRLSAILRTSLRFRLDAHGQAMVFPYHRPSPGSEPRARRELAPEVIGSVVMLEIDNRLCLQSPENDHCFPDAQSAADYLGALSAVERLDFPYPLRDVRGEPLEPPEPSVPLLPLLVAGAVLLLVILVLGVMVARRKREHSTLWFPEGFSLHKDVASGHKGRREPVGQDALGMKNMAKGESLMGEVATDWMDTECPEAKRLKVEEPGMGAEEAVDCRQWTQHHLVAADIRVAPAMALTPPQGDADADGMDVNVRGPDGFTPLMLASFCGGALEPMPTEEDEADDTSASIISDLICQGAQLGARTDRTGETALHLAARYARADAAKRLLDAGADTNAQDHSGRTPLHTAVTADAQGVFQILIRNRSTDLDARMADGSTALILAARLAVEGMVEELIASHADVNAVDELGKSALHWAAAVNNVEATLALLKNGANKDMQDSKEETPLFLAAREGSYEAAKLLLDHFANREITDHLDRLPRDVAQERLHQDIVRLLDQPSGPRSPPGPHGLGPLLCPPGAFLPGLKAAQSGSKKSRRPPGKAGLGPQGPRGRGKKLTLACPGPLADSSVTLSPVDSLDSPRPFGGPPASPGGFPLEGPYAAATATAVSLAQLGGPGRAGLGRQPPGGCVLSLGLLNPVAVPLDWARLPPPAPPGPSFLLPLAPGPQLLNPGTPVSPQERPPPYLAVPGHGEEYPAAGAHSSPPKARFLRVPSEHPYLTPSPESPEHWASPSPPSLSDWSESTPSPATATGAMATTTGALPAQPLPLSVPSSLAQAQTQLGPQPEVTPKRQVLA

[10] = small-molecule microarray binders of probe aEGFR, primary screen, biochemical, biotinylated probe, 635/667 nm fluorescence (AID 1097); conditions: higher = more signal;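 also: probe is a biotinylated anti-EGFR antibody binding compounds printed on slides; score combines fluorescence near 667 nm and signal to noise of each spot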
[11] = system: Plasmodium falciparum Sir2 (PF13_0152, Sir2A); assay: pfSir2 binders on small-molecule microarrays, primary screen, biochemical, small-molecule microarray, 635 nm fluorescence (AID 1098); conditions: small-molecule microarray binding, fluorescence 635 nm; higher = more signal;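 also: score merges spot fluorescence intensity with its signal-to-noise ratio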
[12] = small-molecule microarray binders of probe aDKK1, primary screen, biochemical, biotinylated probe, 635/667 nm fluorescence (AID 1099); conditions: higher = more signal;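 also: score merges 667nm spot fluorescence with signal to noise across triplicate slides; reference of the scale not given here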
[13] = small-molecule microarray binders of probe aCHRDL2, primary screen, biochemical, biotinylated probe, 635/667 nm fluorescence (AID 1100); conditions: higher = more signal
[14] = splicing luciferase reporter signal modulators, primary screen, spliceosome inhibition project, cell-based, HEK293, splice +/- reporter (AID 1101); conditions: luminescence, 24 h, higher = more signal, called active from +8 up or from −8 down;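 also: HEK293 cells carrying a splicing-competent luciferase reporter gene; test concentration not given here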
[15] = target: Fibroblast growth factor 10 (Homo sapiens) (UniProt O15520); assay: FGF10 binders on small-molecule microarrays, primary screen, biochemical, small-molecule microarray, 635 nm fluorescence (AID 1102); conditions: FGF10 binding, fluorescence 635 nm, higher = more signal
Chain of Fibroblast growth factor 10 (Homo sapiens) (O15520 whole entry, looked up): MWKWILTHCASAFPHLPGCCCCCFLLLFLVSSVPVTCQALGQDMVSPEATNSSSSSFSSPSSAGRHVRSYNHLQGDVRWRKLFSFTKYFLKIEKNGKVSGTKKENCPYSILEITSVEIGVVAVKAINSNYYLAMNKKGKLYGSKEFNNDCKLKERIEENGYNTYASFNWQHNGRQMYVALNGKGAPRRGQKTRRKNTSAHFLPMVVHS

[16] = system: glycogen synthase kinase-3 (GSK3A per assay name; protocol says GSK3B); assay: GSK3 binders on small-molecule microarrays, primary screen, biochemical, small-molecule microarray, 635 nm fluorescence, GSK3A (AID 1103); conditions: small-molecule microarray binding, fluorescence 635 nm; higher = more signal; also: the record names both GSK3A and GSK3B
[17] = target: Epidermal growth factor receptor (Homo sapiens) (UniProt P00533); assay: EGFR binders on small-molecule microarrays, primary screen, biochemical, small-molecule microarray, 635 nm fluorescence (AID 1104); conditions: EGFR binding, higher = more signal;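 also: score merges 667 nm emission intensity with spot signal to noise over triplicate slides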
Chain of Epidermal growth factor receptor (Homo sapiens) (P00533 whole entry, looked up): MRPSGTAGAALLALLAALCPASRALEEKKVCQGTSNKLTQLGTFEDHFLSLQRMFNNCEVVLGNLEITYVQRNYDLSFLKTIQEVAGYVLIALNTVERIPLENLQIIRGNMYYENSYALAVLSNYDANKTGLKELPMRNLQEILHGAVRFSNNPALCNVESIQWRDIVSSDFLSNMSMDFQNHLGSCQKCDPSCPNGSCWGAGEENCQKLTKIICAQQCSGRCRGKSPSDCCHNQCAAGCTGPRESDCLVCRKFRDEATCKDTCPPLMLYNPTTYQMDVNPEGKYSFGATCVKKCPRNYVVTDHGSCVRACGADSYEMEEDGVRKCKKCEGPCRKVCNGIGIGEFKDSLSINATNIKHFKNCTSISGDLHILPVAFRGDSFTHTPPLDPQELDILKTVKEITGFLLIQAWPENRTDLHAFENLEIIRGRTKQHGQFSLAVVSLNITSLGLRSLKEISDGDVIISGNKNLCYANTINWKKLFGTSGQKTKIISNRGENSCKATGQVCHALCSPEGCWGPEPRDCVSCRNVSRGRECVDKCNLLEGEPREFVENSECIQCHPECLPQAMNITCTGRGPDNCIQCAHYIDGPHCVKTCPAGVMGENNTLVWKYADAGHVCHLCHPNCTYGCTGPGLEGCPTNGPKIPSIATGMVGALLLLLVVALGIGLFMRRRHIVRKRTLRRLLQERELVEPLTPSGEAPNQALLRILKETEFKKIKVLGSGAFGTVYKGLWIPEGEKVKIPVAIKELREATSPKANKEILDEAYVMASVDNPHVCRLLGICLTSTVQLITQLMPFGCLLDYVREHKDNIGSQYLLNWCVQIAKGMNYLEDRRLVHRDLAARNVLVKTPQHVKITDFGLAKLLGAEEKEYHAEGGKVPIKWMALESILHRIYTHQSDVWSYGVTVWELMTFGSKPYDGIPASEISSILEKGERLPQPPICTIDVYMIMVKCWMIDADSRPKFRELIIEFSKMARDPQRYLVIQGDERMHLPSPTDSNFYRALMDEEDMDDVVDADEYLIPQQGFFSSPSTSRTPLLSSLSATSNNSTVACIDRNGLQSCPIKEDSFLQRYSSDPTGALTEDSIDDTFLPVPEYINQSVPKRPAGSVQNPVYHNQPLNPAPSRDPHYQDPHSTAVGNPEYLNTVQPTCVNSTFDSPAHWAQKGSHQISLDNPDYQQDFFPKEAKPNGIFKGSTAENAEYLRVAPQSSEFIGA

[18] = target: Follistatin-related protein 3 (Homo sapiens) (UniProt O95633); assay: FSTL3 binders on small-molecule microarrays, primary screen, biochemical, small-molecule microarray, 635 nm fluorescence (AID 1105); conditions: FSTL3 binding, higher = more signal;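 also: score merges emission near 667 nm and signal to noise per printed spot across three slides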
Chain of Follistatin-related protein 3 (Homo sapiens) (O95633 whole entry, looked up): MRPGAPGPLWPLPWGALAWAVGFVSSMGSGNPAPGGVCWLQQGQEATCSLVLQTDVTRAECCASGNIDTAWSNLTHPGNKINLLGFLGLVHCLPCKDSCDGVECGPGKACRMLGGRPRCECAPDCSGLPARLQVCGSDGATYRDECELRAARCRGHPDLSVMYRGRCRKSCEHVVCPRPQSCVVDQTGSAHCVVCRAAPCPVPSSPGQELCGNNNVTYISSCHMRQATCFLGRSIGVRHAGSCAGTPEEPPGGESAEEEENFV

[19] = target: Dickkopf-related protein 1 (Homo sapiens) (UniProt O94907); assay: DKK1 binders on small-molecule microarrays, primary screen, biochemical, small-molecule microarray, 635 nm fluorescence scan (AID 1106); conditions: DKK1 binding, higher = more signal;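 also: score merges emission near 667 nm with signal to noise over three replicate slides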
Chain of Dickkopf-related protein 1 (Homo sapiens) (O94907 whole entry, looked up): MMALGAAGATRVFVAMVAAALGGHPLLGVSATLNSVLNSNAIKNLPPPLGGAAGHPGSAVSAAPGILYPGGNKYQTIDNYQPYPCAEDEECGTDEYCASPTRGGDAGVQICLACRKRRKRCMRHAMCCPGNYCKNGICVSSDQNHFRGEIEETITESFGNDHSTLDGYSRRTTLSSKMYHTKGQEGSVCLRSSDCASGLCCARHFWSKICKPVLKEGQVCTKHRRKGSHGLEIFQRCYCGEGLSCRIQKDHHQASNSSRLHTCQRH

[20] = system: Inhibin beta A chain (activin A); assay: INHBA (activin A) binders on microarrays, primary screen, biochemical, small-molecule microarray, 635 nm fluorescence scan (AID 1107); conditions: small-molecule microarray binding, higher = more signal;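 also: mouse activin A protein probed at 4.33 µg/mL on printed slides; score merges bound-protein fluorescence near 667 nm with spot signal-to-noise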

SMILES	composite z-score [1]	z-score [2]	z-score [3]	z-score [4]	composite z-score [5]	z-score [6]	composite z-score [7]	composite z-score [8]	composite z-score [9]	composite z-score [10]	composite z-score [11]	composite z-score [12]	composite z-score [13]	z-score [14]	composite z-score [15]	composite z-score [16]	composite z-score [17]	composite z-score [18]	composite z-score [19]	composite z-score [20]
O=C(NCc1ccc(F)cc1)[C@H]1C[C@H]2C(=O)N[C@@H](Cc3ccccc3)C(=O)N2[C@H]1c1ccc(O)cc1	0.53	0.839 (inactive)	0.247 (inactive)	2.14 (inactive)	2.34	0.675 (inactive)	-0.118	0.223	-0.75	-0.268	1.06	-0.103	0.105	-0.41 (inactive)	0.123	-0.469	-0.394	-0.383	0.274	-0.266
COCCCNC(=O)C1N=C(c2ccc(OCCCO)cc2)N(c2ccccc2)O1 (stereo not given)	1.39	0.0302 (inactive)	0.42 (inactive)	-0.779 (inactive)	1.94	0.919 (inactive)	-0.0553	1.08	0.911	-0.0549	0.87	0.0045	0.203	-0.27 (inactive)	1.3	0.781	0.241	0.784	0.383	-0.6
CC1CC/C=C\[C@H]2OC34C=CCN(C(C)(C)C)C(=O)[C@H]3N(CCCCCCO)C(=O)[C@@H]4C2C(=O)O1 (stereo not given in full)	-0.005	-0.242 (inactive)	-0.357 (inactive)	-0.19 (inactive)	1.4	-0.31 (inactive)	-0.183	-0.597	0.0452	-0.371	2.05	-0.0908	0.416	-0.0517 (inactive)	0.0444	-0.615	-0.777	-0.568	-0.957	1.13
CC1CC/C=C\[C@H]2OC34C=CCN(c5ccc(Cl)cc5)C(=O)[C@H]3N(CCO)C(=O)[C@]4(C)C2C(=O)O1 (stereo not given in full)	0.517	-1.51 (inactive)	-1.4 (inactive)	-0.528 (inactive)	0.139	0.613 (inactive)	-0.0619	-0.504	0.105	-0.166	0.111	-0.197	0.693	0.568 (inactive)	-0.379	-0.15	-0.483	-0.646	-1.46	1.27
CN1C(=O)C2C=CC(C(O)c3ccccc3)N(Nc3ccccc3)C2C1=O (stereo not given)	0.47	-0.124 (inactive)	0.807 (inactive)	0.646 (inactive)	2.71	-1.79 (inactive)	0.0105	-1.09	-0.557	-0.0828	1.54	0.754	1.13	1.03 (inactive)	-0.678	-0.415	-1.32	-0.674	-1.22	0.918
O=C1O[C@@H](c2ccccc2)[C@@H](c2ccccc2)N2[C@@H](c3ccc(OCCO)cc3)[C@]3(C(=O)Nc4ccccc43)[C@@H](C(=O)NC[C@H](O)c3ccccc3)[C@H]12	1.35	1.63 (inactive)	1.59 (inactive)	4.14 (inactive)	2.44	-0.46 (inactive)	0.161	0.457	0.488	0.174	1.17	0.189	0.2	-0.203 (inactive)	0.55	0.445	0.566	0.33	0.334	0.632
COc1ccc(C(=O)Nc2cccc(CN3C(=O)[C@]4(O[C@H](CCO)[C@@H]([Si](C)(C)c5ccc(OC)cc5)[C@@H]4C)c4ccccc43)c2)cc1	1.56	0.412 (inactive)	-14.9 (active)	0.251 (inactive)	1.83	1.03 (inactive)	-0.164	0.822	1	-0.0675	1.44	0.541	0.223	1.3 (inactive)	0.691	0.901	0.0077	0.742	0.331	1.26
CC(C)N1C(=O)c2ccccc2[C@](C)(C(=O)NCc2ccccc2)[C@@H]1c1ccc(CO)cc1	0.0055	-0.261 (inactive)	-1.16 (inactive)	-0.625 (inactive)	1.91	-0.587 (inactive)	0.0322	-0.969	-0.394	-0.244	0.758	0.234	0.849	0.0799 (inactive)	-0.44	-0.329	-0.587	-0.615	-1.16	0.288
CCCCC(O)C1C=CC2C(=O)N(c3ccccc3)C(=O)C2N1Nc1ccccc1F (stereo not given)	1.11	-0.0377 (inactive)	-0.579 (inactive)	1.03 (inactive)	2.99	-0.825 (inactive)	0.648	-0.0787	0.818	0.159	1.24	1.4	1.17	0.826 (inactive)	0.857	0.827	-0.374	0.443	-0.683	0.834
CN1C(=O)C2C=CC(C(O)c3ccc(I)cc3)N(N3CCCCC3)C2C1=O (stereo not given)	1.55	0.276 (inactive)	-1.13 (inactive)	-0.0412 (inactive)	3.36	-1.74 (inactive)	0.583	0.282	1.04	0.0747	1.36	0.382	1.21	1.18 (inactive)	1.07	0.354	0.396	1.34	-0.147	0.72
